Shn3 inh set2: Schnurri-3 reporter inhibition in Clone20 osteoblasts; Clone20 osteoblast Shn3 3'UTR firefly luciferase, 24 h; inhibition, % at 12.5 µM; 360,000 tested, 0.52% active;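 active = mean inhibition of at least 75% with every replicate also reaching 75%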;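 also: 0% = median of neutral control wells and 100% = pilot-screen positive control compound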
PAX8 reporter: lowers PAX8-driven luciferase in RMG-I cells | inhibition, % at 12.6 µM | 360,000 tested, 1.2% active | RMG-I TPO-luciferase reporter, SteadyGlo, 24 h | AID 652154;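 active = mean replicate inhibition at least 60% with every replicate also reaching 60%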;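 also: luciferase light reporting Pax8 driven TPO promoter activity; plate controls were median of neutral control wells for no effect and mitoxantrone controls for full effect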
Peg3 prom inh-1: reduces Peg3 promoter-driven luciferase expression in HeLa | HeLa PEG-Prom luciferase reporter, luminescence, overnight | 360,000 tested, 1.7% active | inhibition, % at 20 µM;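 active = inhibition of at least 50% at 20 µM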
HIF-2a inh: blocks HIF-2a reporter activity; 360,000 tested, 0.72% active; 786-0 RCC cells HIF-2a reporter, luciferase luminescence, overnight; inhibition, % at 18.8 µM; AID 624352;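 active = inhibition of the luminescence signal of 40% or more relative to plate controls, in a single-dose primary screen at 18.75 µM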
TRPM1 prom inh: inhibitors of MITF-driven TRPM1 promoter in melanoma cells. SK-MEL-5 TRPM1 promoter luciferase, 24 h. inhibition, % at 12.5 µM. 330,000 tested, 0.83% active. AID 488899;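 active = mean inhibition across replicates of 60% or more, whatever share of single replicates reaches that level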
LMP1 NFkB inh: inhibitors of Epstein-Barr LMP1-induced NF-kappaB reporter. 350,000 tested, 0.69% active. AID 504558. LMP1-induced NF-kappaB luciferase reporter cells, luminescence. inhibition, % at 12.5 µM; in the data active = inhibition above about 41%;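 also: 0% = neutral control wells and 100% = reference inhibitor control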
Peg3 prom inh-2: confirmation of Peg3 promoter inhibitors; shares compounds with Peg3 prom inh-1; inhibition, % at 20 µM; 1,300 tested, 84% active; HeLa PEG-Prom luciferase reporter, luminescence, overnight;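 active = at 20 µM dose, 40% or more inhibition averaged across four replicates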
Mdm2-MdmX confirm: confirmation of inhibitors of human Mdm2/MdmX interaction, set 2 | inhibition, % at 8 µM | SaOS-2 split-luciferase Mdm2/MdmX complementation, luminescence | 740 tested, 99% active | AID 504601 | shares compounds with HIF-2a inh;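 active = mean inhibition of the luminescence signal across two replicates at or above 26 percent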
Target sequence (O15151 whole entry, looked up): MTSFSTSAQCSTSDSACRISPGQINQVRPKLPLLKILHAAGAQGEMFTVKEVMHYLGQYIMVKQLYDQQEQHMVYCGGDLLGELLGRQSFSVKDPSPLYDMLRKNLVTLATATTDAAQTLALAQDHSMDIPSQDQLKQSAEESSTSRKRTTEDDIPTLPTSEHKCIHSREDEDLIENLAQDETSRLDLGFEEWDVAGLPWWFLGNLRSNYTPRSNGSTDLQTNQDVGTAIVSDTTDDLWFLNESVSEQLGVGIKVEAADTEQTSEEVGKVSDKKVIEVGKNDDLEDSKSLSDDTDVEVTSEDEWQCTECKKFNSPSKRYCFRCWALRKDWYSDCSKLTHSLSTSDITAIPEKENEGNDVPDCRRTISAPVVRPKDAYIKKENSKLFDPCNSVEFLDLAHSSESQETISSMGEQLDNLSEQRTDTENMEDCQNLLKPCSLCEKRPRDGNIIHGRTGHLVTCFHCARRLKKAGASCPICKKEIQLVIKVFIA
Target sequence (Q00987 whole entry, looked up): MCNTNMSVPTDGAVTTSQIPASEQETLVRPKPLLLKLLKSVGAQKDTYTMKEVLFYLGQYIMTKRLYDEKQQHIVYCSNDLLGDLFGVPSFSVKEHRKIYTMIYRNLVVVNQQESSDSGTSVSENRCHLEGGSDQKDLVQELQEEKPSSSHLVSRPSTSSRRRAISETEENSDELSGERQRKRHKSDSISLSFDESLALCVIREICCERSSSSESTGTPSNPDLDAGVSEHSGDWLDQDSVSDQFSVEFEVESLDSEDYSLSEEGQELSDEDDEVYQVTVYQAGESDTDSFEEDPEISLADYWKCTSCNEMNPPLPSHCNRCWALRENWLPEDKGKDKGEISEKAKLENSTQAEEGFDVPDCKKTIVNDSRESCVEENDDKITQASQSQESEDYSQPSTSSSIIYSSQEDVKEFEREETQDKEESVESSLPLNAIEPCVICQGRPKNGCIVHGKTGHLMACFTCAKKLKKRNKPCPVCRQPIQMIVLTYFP
HIF-2a conf: HIF-2a inhibition, single concentration confirmation. shares compounds with HIF-2a inh. 786-0 RCC cells, HIF-2a luciferase reporter luminescence, overnight. inhibition, % at 18.8 µM. 1,800 tested, 56% active. AID 651580;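 active = mean inhibition across four replicates of at least 40 percent at the single tested concentration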
HIF-1a counter: inhibits HIF-1a reporter, a counter-screen for HIF-2a inhibitors; 1,800 tested, 72% active; shares compounds with HIF-2a inh; inhibition, % at 18.8 µM; MiaPaCa-2 HIF-1a luciferase reporter, desferoxamine, overnight;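 active = mean inhibition of the reporter signal across four replicates at the single tested dose of 50% or more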
Starred values were filed as active, the others as inactive; · = no result shown. Compounds with a hit are over-represented: about 2.8% of the library has one in this group of screens.

SMILES | Shn3 inh set2 | PAX8 reporter | Peg3 prom inh-1 | HIF-2a inh | TRPM1 prom inh | LMP1 NFkB inh | Peg3 prom inh-2 | HIF-2a conf | HIF-1a counter | others
CN(C)c1ccc(Nc2nc(N)c3ccccc3n2)cc1 | 23 | 78* | 63* | 47* | 53 | 70* | 65* | 79* | 45
CCN(CC)c1ccc2c(C)cc(=O)oc2c1 | -6 | · | -38 | -58 | -12 | -11 | · | · | ·
O=C(Cn1ncc(Cl)c(Cl)c1=O)N1CCc2ccccc21 | 55 | 66* | 108* | 94* | 99* | 13 | 99* | 98* | 106*
CCN(CC)c1ccc2c(c1)oc(=O)c1c(Cl)cc(=O)oc12 | 96* | · | 101* | 93* | 80* | -12 | · | · | · | Mdm2-MdmX confirm=103*
O=C(CCl)Nc1ccccc1Sc1ccc(Cl)cc1 | 41 | · | 106* | 34 | 64* | 11 | 85* | · | · | Mdm2-MdmX confirm=103*
CCCN1C/C(=C/c2cccc([N+](=O)[O-])c2)C(=O)/C(=C/c2cccc([N+](=O)[O-])c2)C1 | 18 | · | 111* | 26 | 100* | 88* | 71* | · | ·
COC(=O)c1ccc2nc(Nc3nc4ccc(F)cc4s3)sc2c1 | 39 | 80* | 79* | 89* | 84* | 37 | 90* | 98* | 88*
COC(=O)C1=C(C)N(Cc2ccc(C(F)(F)F)cc2)C(=NCc2ccc(C(F)(F)F)cc2)NC1c1cccc(C(F)(F)F)c1 (stereo not given) | · | 35 | · | · | · | · | · | · | ·
C[C@H](CO)N1C[C@H](C)[C@@H](CN(C)C(=O)Nc2ccc(F)cc2)Oc2c(NC(=O)Nc3ccccc3)cccc2C1=O | · | -1 | · | · | · | · | · | · | ·
C=C(CN(C)C)C(=O)c1ccc(C)cc1C | 97* | 85* | 99* | 90* | 109* | -8 | · | 96* | 74*
CC1(C)CC(=O)C2=C(C1)NC(Nc1nc3ccccc3o1)=NC2c1ccccn1 (stereo not given) | 8 | 14 | -3 | 22 | 7 | -10 | · | · | ·
CC(C)NC(=O)N[C@@H]1CC[C@H](CCNC(=O)C2CCOCC2)O[C@H]1CO | · | -14 | · | · | · | · | · | · | ·
Cn1cccc1-c1cc(C(=O)N/N=C/c2cc(Br)ccc2O)[nH]n1 | 80 | 74* | 58* | 3 | 62* | 33 | 62* | · | ·
COc1ccc(N(Cc2cc3cc(OC)ccc3[nH]c2=O)S(=O)(=O)c2ccc(NC(C)=O)cc2)cc1 | 7 | 91* | 62* | 11 | 5 | 33 | 61* | · | ·
COc1cc(C(=O)N2CCC(N3CCN(C)CC3)CC2)ccc1Nc1ncc2c(n1)N(C)c1ccccc1C(=O)N2C | · | -105 | · | · | · | · | · | · | ·
c1cnc2ccc3ncccc3c2c1 | -9 | -14 | -53 | -55 | -2 | -2 | · | · | ·
Cc1ccccc1S(=O)(=O)N1[C@H](CO)[C@@H](c2ccccc2)[C@@H]1C#N | · | -5 | · | · | · | · | · | · | ·
CCn1c(C)cc(C(=O)COC(=O)c2ccccc2[N+](=O)[O-])c1C | 94* | · | 94* | 82* | 97* | 87* | 91* | 87* | 87* | Mdm2-MdmX confirm=98*
C[C@H](CO)N1C[C@H](C)[C@@H](CN(C)S(=O)(=O)c2ccccc2)OCCCC[C@H](C)Oc2ccc(NS(=O)(=O)c3cccs3)cc2C1=O | · | 30 | · | · | · | · | · | · | ·
O=C(O)CSCC(=O)Nc1ccc(C2CCCCC2)cc1 | 54 | · | 71* | 81* | 74* | 58* | 77* | 95* | 94*
Cc1cc(C)c(NC(=O)CSc2nc3ccc(NC(=O)CSc4nnnn4-c4ccccc4)cc3s2)c(C)c1 | -1 | -16 | 84* | 10 | 16 | 2 | 13 | · | ·
O=C(NC1CCCCC1)C(c1cccnc1)N(C(=O)CCl)c1cccc(Cl)c1 (stereo not given) | -7 | 29 | 106* | 62* | 83* | 19 | 99* | 98* | 106* | Mdm2-MdmX confirm=103*
CCCC(=O)N1CCCC(c2cc(C(=O)Nc3ccccc3)no2)C1 (stereo not given) | 32 | 48 | 54* | 43* | · | · | 47* | 66* | 71*
CCOC(=O)CSCc1nc(-c2ccc(Cl)cc2)oc1C | 17 | 2 | 2 | 50* | -5 | 2 | · | 54* | 44
C[C@@H]1CN([C@H](C)CO)C(=O)c2cccc(NC(=O)C3CCCCC3)c2O[C@@H]1CN(C)S(=O)(=O)c1cn(C)cn1 | · | 15 | · | · | · | · | · | · | ·
SMILES | Shn3 inh set2 | PAX8 reporter | Peg3 prom inh-1 | HIF-2a inh | TRPM1 prom inh | LMP1 NFkB inh | Peg3 prom inh-2 | HIF-2a conf | HIF-1a counter | others
O=C(NC1=NCCS1)C1COc2ccccc2O1 (stereo not given) | 80 | · | 106* | 83* | 80* | 71* | 82* | 90* | 85*
O=C(O)c1ccccc1C(=O)N1CCN(c2ncccn2)CC1 | -24 | -13 | -13 | 17 | -11 | -1 | · | · | ·
COCCNC(=O)C[C@@H]1CC[C@@H]2[C@@H](COc3ccc(NC(=O)COC)cc3C(=O)N2C)O1 | · | 0 | · | · | · | · | · | · | ·
Cc1ccccc1/C=N/Nc1nc2ccccc2[nH]1 | -60 | -129 | -234 | -263 | -36 | -16 | · | · | ·
COc1ccc(C(C(=O)NC2CCCC2)N(C(=O)c2snc(-c3ccc(F)cc3)c2N)c2ccccc2)cc1 (stereo not given) | 5 | · | 39 | 16 | 18 | -30 | · | · | ·
COc1ccc(C(=O)c2no[n+]([O-])c2C(=O)c2ccc(OC)cc2)cc1 | 56 | · | 66* | 65* | 54 | 16 | · | 16 | 33
Nc1nc(SCc2ccccc2)c2[nH]cnc2n1 | 16 | 1 | -11 | -37 | -8 | 4 | · | · | ·
Cc1noc(C)c1NC(=O)N(C)C[C@@H]1Oc2ccc(NC(=O)Nc3ccc(F)cc3)cc2CC(=O)N([C@H](C)CO)C[C@@H]1C | · | 5 | · | · | · | · | · | · | ·
O=C(NCCc1ccccc1)c1ccc2c(c1)OCCO2 | 84 | · | 105* | 84* | 88* | 84* | 90* | 91* | 95*
CN(C)CCCNC(=O)C[C@@H]1CC[C@@H]2[C@H](COc3ccc(NS(C)(=O)=O)cc3C(=O)N2C)O1 | · | -43 | · | · | · | · | · | · | ·
CN(C)CC(=O)N1[C@@H]2Cn3c(ccc(-c4ccccc4)c3=O)[C@H]1[C@@H](C(=O)N1CCOCC1)[C@@H]2CO | · | -9 | · | · | · | · | · | · | ·
CCOc1ccc(OCc2cccc(C(=O)N3CCOCC3)c2)cc1 | 70 | · | 21 | 65* | 56 | 84* | · | 77* | -104

Assay outcomes (PubChem)
